Source: PubChem BioAssay (Broad Institute)
DENV2 CPE rescue – inhibitors of DENV2 cytopathic effect, primary screen, cell-based, plate reader, single concentration; hit rate 1.7% among 350,000; CPE inhibition, % at 9.99 µM; AID 651640, 2012; DENV2-infected cells, cytopathic effect rescue; in the data active = CPE inhibition above about 20%, passing the limit was not always enough; tested in BHK-21 cells
ERp5 inh – inhibitors of ERp5-driven insulin aggregation, primary screen, biochemical, turbidity, absorbance 650 nm, single point | Protein disulfide-isomerase A6 (Homo sapiens), Q15084 | inhibition, % at 9.99 µM | hit rate 0.05% among 350,000 | 90 min;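 active = mean replicate inhibition above about 25%, with every replicate also reaching it, limit read from the data, passing the limit was not always enough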
Target sequence (Q15084 whole entry, looked up): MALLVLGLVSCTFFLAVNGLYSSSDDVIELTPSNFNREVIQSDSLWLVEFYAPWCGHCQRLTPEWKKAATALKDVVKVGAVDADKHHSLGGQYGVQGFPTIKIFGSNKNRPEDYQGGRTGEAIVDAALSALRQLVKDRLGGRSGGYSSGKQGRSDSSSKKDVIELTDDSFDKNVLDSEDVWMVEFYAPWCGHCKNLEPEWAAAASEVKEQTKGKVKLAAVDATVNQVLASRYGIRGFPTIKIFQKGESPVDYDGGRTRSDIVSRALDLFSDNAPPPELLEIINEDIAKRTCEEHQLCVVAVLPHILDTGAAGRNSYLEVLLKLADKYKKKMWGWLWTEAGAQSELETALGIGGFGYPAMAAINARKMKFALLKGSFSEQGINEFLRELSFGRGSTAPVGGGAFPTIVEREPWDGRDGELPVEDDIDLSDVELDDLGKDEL
SIRT5 inh – SIRT5 desuccinylase inhibitors, primary screen, biochemical, fluorescence imaging, single point, set 5; NAD-dependent protein deacylase sirtuin-5, mitochondrial (Homo sapiens), Q9NXA8; Purified SirT5, succinyl-peptide AMC, trypsin-coupled fluorescence; inhibition, % at 15 µM; hit rate 1.1% among 330,000; AID 652115, 2013; in the data active = inhibition above about 15%
PDI turbidity – inhibitors of human PDI, primary screen, biochemical, turbidity, single point, plate reader | PDI insulin aggregation turbidity, A650, 90 min | Protein disulfide-isomerase (Homo sapiens), P07237 | inhibition, % at 10 µM | hit rate 0.052% among 350,000;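 active = mean inhibition across replicates of 30% or more, whatever share of single replicates reach that level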
Rtt109 Vps75 – inhibitors of C. albicans Rtt109/Vps75 HAT, primary screen, biochemical, ThioGlo CoA-SH fluorescence, plate reader | Histone acetyltransferase RTT109 (Candida albicans (strain SC5314 / ATCC MYA-2876)), … | purified Rtt109/Vps75, 4 h | inhibition, % at 34.9 µM | hit rate 0.16% among 330,000;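 active = inhibition of at least 50% in every replicate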
Numbers stand for hits. Hits are enriched below; roughly 2.3% of the tested compounds scored in any of these assays.

Results for COc1ccc2c3c(n(C)c2c1)[C@@H](CO)N(C(=O)c1cccnc1)CC31CN(C)C1 ?
DENV2 CPE rescue: inactive

Results for Cc1noc(C)c1NC(=O)N[C@@H]1CC[C@@H](CC(=O)NCc2ccc(Cl)c(Cl)c2)O[C@@H]1CO ?
DENV2 CPE rescue: inactive; ERp5 inh: inactive; SIRT5 inh: inactive

Results for CC(C)(C)OC(=O)N(CCc1ccccc1)Cc1ccccc1OCc1cccc(NC(=O)C2CCCC2)c1 ?
DENV2 CPE rescue: inactive; ERp5 inh: inactive; SIRT5 inh: 29; PDI turbidity: inactive; Rtt109 Vps75: inactive

What do the screens show for `CCN1C(=O)[C@H]2[C@@H](c3ccccc3)N[C@]3(CCCN(Cc4ccccc4)C3=O)[C@H]2C1=O`?
DENV2 CPE rescue: inactive; ERp5 inh: inactive; SIRT5 inh: 23.6; PDI turbidity: inactive

Results for C[C@H](NC(=O)C[C@H]1C=C[C@@H](NC(=O)C2CC2)[C@@H](CO)O1)c1ccccc1 ?
DENV2 CPE rescue: inactive; ERp5 inh: inactive; SIRT5 inh: inactive

Results for COc1ccc(OC)c(-c2nnc3n2N=C(c2ccc(OC)c(OCC4CC4)c2)CS3)c1 ?
PDI turbidity: inactive; Rtt109 Vps75: inactive

How did O=C(COC(=O)c1nc(Cl)ccc1Cl)Nc1ccc(Cl)cc1 do in these assays?
DENV2 CPE rescue: inactive; ERp5 inh: inactive; SIRT5 inh: inactive; PDI turbidity: inactive; Rtt109 Vps75: inactive

What do the screens show for `COCCNC(=O)C[C@@H]1CC[C@H](NC(=O)NC2CCCC2)[C@@H](CO)O1`?
DENV2 CPE rescue: 22; ERp5 inh: inactive; SIRT5 inh: inactive

What do the screens show for `Cc1ccc(S(=O)(=O)N(C)C[C@@H]2OCCCC[C@H](C)Oc3ccc(NS(=O)(=O)c4ccc(Cl)cc4)cc3C(=O)N([C@H](C)CO)C[C@@H]2C)cc1`?
DENV2 CPE rescue: inactive; ERp5 inh: inactive; SIRT5 inh: 19

Results for CC(C)(C)[S@](=O)N1Cc2cc(C(=O)NCc3ccc4c(c3)OCO4)nc(-c3cccc(-c4ccncc4)c3)c2[C@@H]1CCO ?
DENV2 CPE rescue: inactive; ERp5 inh: inactive; SIRT5 inh: inactive

Results for CC(C)Cn1c(N)c(C(=O)COC(=O)c2cc(F)cc(F)c2)c(=O)n(C)c1=O ?
DENV2 CPE rescue: inconclusive; ERp5 inh: inactive; SIRT5 inh: inactive; PDI turbidity: inactive; Rtt109 Vps75: inactive

Results for Cc1cc2nc(-c3ccccc3)c(CC3CCCCC3)n2c(C)c1Br ?
DENV2 CPE rescue: inactive; ERp5 inh: inactive; SIRT5 inh: inactive

Results for O=C(NC1CC1)c1cccc(NC(=O)c2cc(S(=O)(=O)N3CCOCC3)ccc2Cl)c1 ?
DENV2 CPE rescue: 93.8; ERp5 inh: inactive; SIRT5 inh: inactive; PDI turbidity: inactive; Rtt109 Vps75: inactive

Results for Cc1cc(C(=O)Nc2cccc3c2O[C@H](CN(C)C(=O)NC2CCCCC2)[C@@H](C)CN([C@H](C)CO)C3=O)n(C)n1 ?
DENV2 CPE rescue: 37; ERp5 inh: inactive; SIRT5 inh: inactive

How did O=C1C=C(O)c2cccc(O)c2C1=O do in these assays?
DENV2 CPE rescue: 44; ERp5 inh: inactive; Rtt109 Vps75: inactive

What do the screens show for `C[C@H](CO)N1C[C@H](C)[C@@H](CN(C)C(=O)NC2CCCCC2)OCCCC[C@H](C)Oc2ccc(NC(=O)Nc3ccc(C(F)(F)F)cc3)cc2C1=O`?
DENV2 CPE rescue: inconclusive; ERp5 inh: inactive; SIRT5 inh: inactive

What do the screens show for `C[C@@H]1CN([C@@H](C)CO)C(=O)c2cc(NC(=O)CCCCCC(=O)Nc3ccccc3N)ccc2O[C@H]1CN(C)S(C)(=O)=O`?
DENV2 CPE rescue: inactive; ERp5 inh: inactive

Results for C[C@@H]1CCCCO[C@@H](CN(C)C(=O)c2ccccc2)[C@@H](C)CN([C@@H](C)CO)C(=O)c2cc(NS(=O)(=O)c3ccc(F)cc3)ccc2O1 ?
DENV2 CPE rescue: 121.1; ERp5 inh: inactive; SIRT5 inh: inactive

What do the screens show for `COc1cccc(NC(=O)N2C[C@@H](O)COC[C@H]3O[C@@H](CC(=O)NC4Cc5ccccc5C4)CC[C@@H]32)c1`?
DENV2 CPE rescue: inactive; ERp5 inh: inactive; SIRT5 inh: inactive

Results for O=C(NCc1ccccc1Cl)C1CCCN(c2ncnc3c2nc2n3CCCCC2)C1 (configuration not stated) ?
DENV2 CPE rescue: inactive; ERp5 inh: inactive; SIRT5 inh: inactive; PDI turbidity: inactive; Rtt109 Vps75: inactive

Results for CC(C)C#Cc1cnc2c(c1)C(=O)N([C@@H](C)CO)C[C@H](C)[C@H](CN(C)C(=O)Cc1ccccn1)O2 ?
DENV2 CPE rescue: inactive; ERp5 inh: inactive; SIRT5 inh: inactive

Results for CC(C(=O)Nc1ccc(F)c(F)c1F)N(C)Cc1cccs1 (configuration not stated) ?
DENV2 CPE rescue: inactive; ERp5 inh: inactive; SIRT5 inh: 16.3; PDI turbidity: inactive; Rtt109 Vps75: inactive

How did CO[C@H]1CN(C)C(=O)c2cc(NC(=O)c3ccc4c(c3)OCO4)ccc2OC[C@@H](C)NC[C@H]1C do in these assays?
DENV2 CPE rescue: inactive; ERp5 inh: inactive; SIRT5 inh: inactive

What do the screens show for `O=C(Nc1ccc(F)cc1)N1CC(=O)N2[C@H](CO)[C@H](c3ccc(C4=CCCC4)cc3)[C@H]2C1`?
DENV2 CPE rescue: inactive; ERp5 inh: inactive; SIRT5 inh: inactive

Results for O=C(C[C@H]1CC[C@H]2NC[C@H](O)COC[C@@H]2O1)NCCN1CCCCC1 ?
DENV2 CPE rescue: inactive; ERp5 inh: inactive; SIRT5 inh: inactive

Results for Cc1noc(C)c1NC(=O)Nc1cccc2c1O[C@H](CN(C)Cc1ccncc1)[C@@H](C)CN([C@H](C)CO)C2=O ?
DENV2 CPE rescue: inactive; ERp5 inh: inactive; SIRT5 inh: inactive

Results for COc1ccc([Si](C)(C)[C@H]2[C@H](CCO)O[C@@]3(C(=O)N4c5c(cc(OC)cc53)C(C)=CC4(C)C)[C@@H]2C)cc1 ?
DENV2 CPE rescue: inactive; ERp5 inh: inactive; SIRT5 inh: inactive

Results for COc1ccc(CNC(=O)CCn2ccc3cc(S(=O)(=O)N4CCCC4)ccc32)cc1 ?
DENV2 CPE rescue: inactive; ERp5 inh: inactive; SIRT5 inh: 34; PDI turbidity: inactive; Rtt109 Vps75: inactive

What do the screens show for `COc1ccc(S(=O)(=O)N2CCC(C(=O)NCCC(=O)NCc3ccccn3)CC2)cc1`?
DENV2 CPE rescue: 36; ERp5 inh: inactive; SIRT5 inh: inactive; PDI turbidity: inactive

What do the screens show for `C/C=C/c1ccc2c(c1)[C@H]1[C@H](CCN1Cc1ccc(F)cc1)[C@H](CO)N2`?
DENV2 CPE rescue: 38; ERp5 inh: inactive; SIRT5 inh: inactive
